Experiment [1] has as its target Acetylcholinesterase (Homo sapiens) (UniProt P22303). Briefly: Acetylcholinesterase (AChE) small molecule antagonists: fluorescence cell-based qHTS assay (AID 1347398; calls by dose curve; further: nearly all actives have a fitted effect of over 50% in size; further: potency means the concentration at half of the fitted maximal effect). Particulars: Potency: AChE activity; outcome: AChE activity. In a few lines:
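Human SH-SY5Y cells were plated overnight at 37 C, exposed to compound for 30 min at 37 C, 5% CO2, then given acetylthiocholine plus Thiolite Green for 40 min at room temperature; thiocholine fluorescence (Ex/Em 490/520 nm) reports endogenous AChE activity.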
For orientation: Quantitative high-throughput screening tests each substance at several concentrations.

For experiment [2] the target is unchanged. Briefly: Acetylcholinesterase (AChE) small molecule antagonists: enzyme-based qHTS assay with human liver microsomes (AID 1347399; calls by dose curve; further: nearly all actives have a fitted effect of over 60% in size). Particulars: Potency: qHTS inhibition; outcome: qHTS inhibition. Summed up:
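Recombinant human AChE (50 mU/mL in the enzyme mix) and human liver microsomes (0.25 mg/mL final) were preincubated with compound and NADPH (0.25 mg/mL final) for 30 min at 37 C. Acetylthiocholine/DTNB was then added; thiocholine was read colorimetrically after 10 min at room temperature.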

In another experiment the target is Aromatase (Homo sapiens) (UniProt P11511). Briefly: qHTS assay to identify aromatase inhibitors (AID 743083). Further: series mostly up to about 70 µM; nearly all actives have a fitted effect of over 55% in size.
For experiment [3], the target named is Aryl hydrocarbon receptor (Homo sapiens) (UniProt P35869). Kind of experiment: qHTS assay to identify small molecule that activate the aryl hydrocarbon receptor (AhR) signaling pathway (AID 743085).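 Further: HG2L7.5c1 human HepG2 liver cells with stably integrated DRE-driven firefly reporter; series mostly up to about 70 µM; nearly all actives have a fitted effect of over 15% in size.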 In a few lines: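 Cell line HG2L7.5c1 (human hepatoma, 20× DRE-luc). Plated, 5 h 37C, compound/DMSO added, 24 h 37C. CellTiter-Fluor 30 min 37C → fluorescence; then ONE-Glo 30 min RT → luminescence.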

Experiment [4] is described as follows: qHTS assay for small molecules that induce genotoxicity in human embryonic kidney cells expressing luciferase-tagged ATAD5 (AID 651632). Further: nearly all actives have a fitted effect of over 15% in size. In a few lines:
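Luminescent reporter readout, HEK293T ATAD5-luc line: 16 hr drug exposure (37C, 5% CO2) followed by Amplite, 30 min RT.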

Experiment [5] can be described thus: qHTS assay for small molecule agonists of the p53 signaling pathway - cell viability (AID 651633; calls by dose curve; further: potency means the concentration at half of the fitted maximal effect; nearly all actives have a fitted effect of over 30% in size). Summed up: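 p53RE-bla cells, seeded at 4,000 per well and rested 5 h at 37 C/5% CO2, received compounds in DMSO for 16 h at 37 C. CellTiter-Glo was then added, and luminescence was read after 30 min at room temperature to gauge cytotoxicity.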
A short description of experiment [6]: qHTS assay for small molecules that induce genotoxicity in human embryonic kidney cells expressing luciferase-tagged ATAD5 - cell viability (AID 651634; calls by dose curve; further: potency means the concentration at half of the fitted maximal effect; nearly all actives have a fitted effect of over 25% in size). Summed up: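 Viability read: CellTiter-Fluor fluorescence, 30 min at 37C. Cells: HEK293T, luciferase-tagged ATAD5. Exposure: 15.5 hr, 37C, 5% CO2, compound or DMSO vehicle.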
A short description of experiment [7]: qHTS assay for small molecule disruptors of the mitochondrial membrane potential - cell viability (AID 720634; calls by dose curve;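 further: human HepG2 liver cancer cells; series mostly up to about 83 µM; nearly all actives have a fitted effect of over 20% in size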). In a few lines:
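HepG2, 1 hr compound, 37 C. ATP luminescence via CellTiter-Glo, 30 min RT, same well as m-MPI.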

Experiment [8] is described as follows: qHTS assay to test for compound auto fluorescence at 590 nm (red) in HepG2 cells (AID 720674). In a few lines:
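Compound auto-fluorescence is scored relative to Rose Bengal sodium, measured at 540/590 nm in live HepG2 cultures after 1 hr compound contact (37 C, 5% CO2).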

A short description of experiment [9]: qHTS assay to test for compound auto fluorescence at 535 nm (green) in HepG2 cells (AID 720675).
The nature of experiment [10]: qHTS assay to test for compound auto fluorescence at 460 nm (blue) in HEK293 cells (AID 720678). In a few lines: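 After cell attachment (4-5 hr, 37C), compounds were pinned onto HEK293 monolayers in 10% dialyzed FBS medium. The blue channel (405/460 nm) was read following overnight culture. Equivalency was calculated against triamterene.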
Experiment [11] in a line: qHTS assay to test for compound auto fluorescence at 590 nm (red) in HEK293 cells (AID 720679). Summed up: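 Plates of HEK293 cells (10% dialyzed FBS) are treated with 23 nL compound or DMSO vehicle after a 4-5 hr attachment period, incubated overnight at 37C, and read for red fluorescence at 540/590nm.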
A short description of experiment [12]: qHTS assay to test for compound auto fluorescence at 535 nm (green) in HEK293 cells (AID 720680).
The nature of experiment [13]: qHTS assay to test for compound auto fluorescence at 590 nm (red) in HEK293 cell free culture (AID 720683). Summed up:
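Tox21 10K library compounds were pinned into cell-free DMEM with 10% FBS and fluorescence was read at excitation 540 nm. Activity is expressed as Rose Bengal sodium equivalency.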

The nature of experiment [14]: qHTS assay to test for compound auto fluorescence at 590 nm (red) in HepG2 cell free culture (AID 720684). In a few lines:
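Red fluorescence (540 nm excitation, 590 nm emission) was measured after compound transfer into cell-free MEM supplemented with 10% FBS. Values are equivalencies against Rose Bengal sodium.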

Experiment [15] is described as follows: qHTS assay to test for compound auto fluorescence at 460 nm (blue) in HepG2 cell free culture (AID 720685). Summed up: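 Compound (23 nL) or DMSO pinned into cell-free MEM with 10% FBS; blue fluorescence read at 405/460 nm excitation/emission, expressed as auto-fluorescence equivalency to triamterene.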
A short description of experiment [16]: qHTS assay to test for compound auto fluorescence at 535 nm (green) in HepG2 cell free culture (AID 720686).
Experiment [17] can be described thus: qHTS assay to test for compound auto fluorescence at 460 nm (blue) in HepG2 cells (AID 720687). In a few lines: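 Cells (2,000/well in MEM with 10% FBS) attached overnight at 37 C, then were exposed to compound or DMSO for 1 hr at 37 C, 5% CO2. Fluorescence read at Ex/Em 405/460 nm, expressed as triamterene-equivalent signal.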
For experiment [18], the target named is Glucocorticoid receptor (Homo sapiens) (UniProt P04150). Kind of experiment: qHTS assay to identify small molecule antagonists of the glucocorticoid receptor (GR) signaling pathway (AID 720692; active means well fitted inhibition curve with a large enough effect in the signal ratio in the repeat runs, not every such curve was filed as active; the % refers to the signal ratio; further: potency means the concentration at half of the fitted maximal effect). In a few lines:
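Inhibition of glucocorticoid signalling is measured in HeLa cells with a GRE-controlled beta-lactamase reporter; cells are co-treated with compound and 5 nM dexamethasone (final) for 18 h before FRET substrate readout.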

Experiment [19] is described as follows: qHTS assay to identify small molecule antagonists of the glucocorticoid receptor (GR) signaling pathway - cell viability counter screen (AID 720693). Further: potency means the concentration at half of the fitted maximal effect; nearly all actives have a fitted effect of over 55% in size.
A short description of experiment [20]: qHTS assay for identifying genotoxic compounds that show differential cytotoxicity against isogenic chicken DT40 cell lines with known DNA damage response pathways - wild type cell line (AID 743012). Further: potency means the concentration at half of the fitted maximal effect; nearly all actives have a fitted effect of over 60% in size. Summed up:
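First, wild type DT40 cells were plated at 300 per well and equilibrated about 0.5 h at 37 C/5% CO2. Next, compounds in DMSO were added and exposure lasted 40 h. Finally, CellTiter-Glo was added for 30 min at room temperature and luminescence recorded.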

The nature of experiment [21]: qHTS assay for identifying genotoxic compounds that show differential cytotoxicity against isogenic chicken DT40 cell lines with known DNA damage response pathways - Rev3 mutant cell line (AID 743014). Further: potency means the concentration at half of the fitted maximal effect; nearly all actives have a fitted effect of over 55% in size.
The nature of experiment [22]: qHTS assay for identifying genotoxic compounds that show differential cytotoxicity against isogenic chicken DT40 cell lines with known DNA damage response pathways - Rad54/Ku70 mutant cell line (AID 743015). Further: potency means the concentration at half of the fitted maximal effect; nearly all actives have a fitted effect of over 60% in size.
The nature of experiment [23]: qHTS assay to identify small molecule antagonists of the androgen receptor (AR) signaling pathway - cell viability counter screen (AID 743033; further: potency means the concentration at half of the fitted maximal effect; nearly all actives have a fitted effect of over 45% in size).
Experiment [24] concerns the target Androgen receptor (Homo sapiens) (UniProt P10275). Kind of experiment: qHTS assay to identify small molecule antagonists of the androgen receptor (AR) signaling pathway (AID 743035; active means well fitted inhibition curve with a large enough effect in the signal ratio in the repeat runs, not every such curve was filed as active; the % refers to the signal ratio; further: potency means the concentration at half of the fitted maximal effect). Summed up:
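Beta-lactamase FRET read (2 h RT incubation with LiveBLAzer B/G) following 16 h of compound plus R1881 treatment of AR-UAS-bla HEK293 cells, which had been pre-incubated 4 h at 37C.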

Experiment [25] has the same target. Briefly: qHTS assay to identify small molecule agonists of the androgen receptor (AR) signaling pathway (AID 743036; active means well fitted activation curve with a large enough effect in the signal ratio in the repeat runs, with a control signal flat, not every such curve was filed as active; the % refers to the signal ratio). In a few lines:
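Fluorescence from a beta-lactamase FRET substrate served as read-out in AR-UAS-bla GripTite HEK293 cells. Cells were treated with DMSO-dissolved compounds for 16 h at 37C, then with LiveBLAzer B/G substrate for 2 h at room temperature.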

The target is the same in experiment [26]. Kind of experiment: qHTS assay to identify small molecule agonists of the androgen receptor (AR) signaling pathway using the MDA cell line (AID 743040; further: nearly all actives have a fitted effect of over 20% in size). Summed up:
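MDA-kb2 breast carcinoma cells stably carrying an MMTV-driven luciferase reporter (AR- and GR-responsive) were seeded and held 5 h at 37C, 0% CO2, then exposed to compounds in DMSO for 16 h. Luminescence was read 30 min after ONE-Glo addition.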

Experiment [27] can be described thus: qHTS assay to identify small molecule antagonists of the thyroid receptor (TR) signaling pathway - cell viability counter screen (AID 743064). Further: potency means the concentration at half of the fitted maximal effect; nearly all actives have a fitted effect of over 50% in size. In a few lines: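 Fluorescence from CellTiter-Fluor, added after 23.5 h exposure at 37 °C, reported viability of GH3.TRE-Luc cells co-treated with compound and 1 nM T3. Measured in the same wells as the luciferase TR readout.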

The nature of experiment [28]: qHTS assay to identify small molecule antagonists of the thyroid receptor (TR) signaling pathway (AID 743065). Further: potency means the concentration at half of the fitted maximal effect; nearly all actives have a fitted effect of over 55% in size. In a few lines:
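GH3.TRE-Luc rat pituitary cells carrying two TR response elements driving luciferase were plated for 4 h, given compound plus 1 nM T3 (final), and incubated 23.5 h at 37 C. ONE-Glo luminescence measured reporter inhibition; CellTiter-Fluor fluorescence tracked cytotoxicity.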

Experiment [29] can be described thus: qHTS assay to identify small molecule antagonists of the estrogen receptor alpha (ER-alpha) signaling pathway - cell viability counter screen (AID 743074; calls by dose curve;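 further: HEK293 cells carrying ER-alpha-UAS-bla reporter stimulated with 17beta-estradiol; potency means the concentration at half of the fitted maximal effect; nearly all actives have a fitted effect of over 45% in size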).
Experiment [30] concerns the target Estrogen receptor (Homo sapiens) (UniProt P03372). Briefly: qHTS assay to identify small molecule agonists of the estrogen receptor alpha (ER-alpha) signaling pathway (AID 743075; calls by dose curve;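 further: HEK293 GripTite cells with ER-alpha and UAS-driven beta-lactamase reporter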).
Experiment [31] in a line: qHTS assay to identify small molecule antagonists of the estrogen receptor alpha (ER-alpha) signaling pathway using the BG1 cell line - cell viability counter screen (AID 743081).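 Further: compound given together with 17beta-estradiol as the ER stimulus; series mostly up to about 70 µM; nearly all actives have a fitted effect of over 45% in size.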
A short description of experiment [32]: qHTS assay to identify small molecule that activate the aryl hydrocarbon receptor (AhR) signaling pathway - cell viability counter screen (AID 743086). Further: potency means the concentration at half of the fitted maximal effect; nearly all actives have a fitted effect of over 45% in size. Summed up:
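HepG2-AhR-luc (HG2L7.5c1) cells, 4000/well, were preincubated 5 h at 37C, exposed to compound in qHTS format for 24 hr at 37C, then given CellTiter-Fluor for 30 min; viability was read as fluorescence in the reporter wells.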

For experiment [33], the target named is Peroxisome proliferator-activated receptor gamma (Homo sapiens) (UniProt P37231). Briefly: qHTS assay to identify small molecule agonists of the peroxisome proliferator-activated receptor gamma (PPARg) signaling pathway (AID 743094; active means well fitted activation curve with a large enough effect in the signal ratio in the repeat runs, not every such curve was filed as active; the % refers to the signal ratio). In a few lines:
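Compounds dissolved in DMSO were added to PPARg UAS-bla HEK293H cells for 17 h at 37C, and reporter expression was quantified by fluorescence intensity after 1 h with LiveBLAzer B/G FRET substrate.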

Inconclusive results are not listed. The source made the active and inactive calls. Unless noted, the call rests on the fitted dose curve; in most records, active means well fitted curve in the direction sought with a large enough effect in the repeat runs; inconclusive means weak or mixed curves; inactive means no such curve, though single readings can be large; an effect the other way counts as inactive or inconclusive.

Sequence of Acetylcholinesterase (Homo sapiens) (P22303 whole entry, looked up): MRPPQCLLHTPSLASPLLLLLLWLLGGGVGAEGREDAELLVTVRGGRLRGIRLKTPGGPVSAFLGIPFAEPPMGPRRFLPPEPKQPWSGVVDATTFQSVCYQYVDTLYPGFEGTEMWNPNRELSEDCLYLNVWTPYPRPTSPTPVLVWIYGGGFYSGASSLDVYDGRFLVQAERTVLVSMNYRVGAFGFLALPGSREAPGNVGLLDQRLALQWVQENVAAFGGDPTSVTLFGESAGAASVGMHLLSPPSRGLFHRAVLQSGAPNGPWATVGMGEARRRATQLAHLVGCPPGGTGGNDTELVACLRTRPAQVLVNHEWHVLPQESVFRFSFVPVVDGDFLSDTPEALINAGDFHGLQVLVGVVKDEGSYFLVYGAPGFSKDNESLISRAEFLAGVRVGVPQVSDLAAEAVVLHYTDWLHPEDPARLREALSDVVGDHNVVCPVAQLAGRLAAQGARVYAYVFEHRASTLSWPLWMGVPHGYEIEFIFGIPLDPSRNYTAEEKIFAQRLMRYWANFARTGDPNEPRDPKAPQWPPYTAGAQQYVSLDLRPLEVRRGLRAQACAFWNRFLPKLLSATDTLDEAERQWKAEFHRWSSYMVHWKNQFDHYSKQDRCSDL
Sequence of Androgen receptor (Homo sapiens) (P10275 whole entry, looked up): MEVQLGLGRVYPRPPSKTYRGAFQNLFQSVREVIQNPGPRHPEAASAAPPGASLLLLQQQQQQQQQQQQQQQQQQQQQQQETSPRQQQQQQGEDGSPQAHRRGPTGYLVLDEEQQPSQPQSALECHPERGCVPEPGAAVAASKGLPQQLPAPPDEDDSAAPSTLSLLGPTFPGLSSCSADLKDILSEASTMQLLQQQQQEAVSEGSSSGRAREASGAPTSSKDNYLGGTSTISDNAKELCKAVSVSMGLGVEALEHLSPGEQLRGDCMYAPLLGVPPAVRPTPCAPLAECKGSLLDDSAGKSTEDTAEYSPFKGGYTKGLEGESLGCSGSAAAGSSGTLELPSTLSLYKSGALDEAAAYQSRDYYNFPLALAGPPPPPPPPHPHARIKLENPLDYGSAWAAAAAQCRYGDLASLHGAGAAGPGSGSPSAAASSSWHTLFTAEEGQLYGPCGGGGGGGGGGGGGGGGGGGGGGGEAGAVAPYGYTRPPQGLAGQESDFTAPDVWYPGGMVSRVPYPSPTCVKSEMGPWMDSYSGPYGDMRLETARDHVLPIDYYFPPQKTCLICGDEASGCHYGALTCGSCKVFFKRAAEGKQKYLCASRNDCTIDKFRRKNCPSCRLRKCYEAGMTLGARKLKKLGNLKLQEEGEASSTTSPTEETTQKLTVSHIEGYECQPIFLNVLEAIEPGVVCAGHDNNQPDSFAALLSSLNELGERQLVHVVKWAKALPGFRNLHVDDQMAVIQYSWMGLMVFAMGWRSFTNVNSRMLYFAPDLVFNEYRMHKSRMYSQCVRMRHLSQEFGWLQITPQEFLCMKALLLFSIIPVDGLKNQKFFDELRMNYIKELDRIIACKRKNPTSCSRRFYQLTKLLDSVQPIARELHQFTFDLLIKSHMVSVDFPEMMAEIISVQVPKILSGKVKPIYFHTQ
Sequence of Aryl hydrocarbon receptor (Homo sapiens) (P35869 whole entry, looked up): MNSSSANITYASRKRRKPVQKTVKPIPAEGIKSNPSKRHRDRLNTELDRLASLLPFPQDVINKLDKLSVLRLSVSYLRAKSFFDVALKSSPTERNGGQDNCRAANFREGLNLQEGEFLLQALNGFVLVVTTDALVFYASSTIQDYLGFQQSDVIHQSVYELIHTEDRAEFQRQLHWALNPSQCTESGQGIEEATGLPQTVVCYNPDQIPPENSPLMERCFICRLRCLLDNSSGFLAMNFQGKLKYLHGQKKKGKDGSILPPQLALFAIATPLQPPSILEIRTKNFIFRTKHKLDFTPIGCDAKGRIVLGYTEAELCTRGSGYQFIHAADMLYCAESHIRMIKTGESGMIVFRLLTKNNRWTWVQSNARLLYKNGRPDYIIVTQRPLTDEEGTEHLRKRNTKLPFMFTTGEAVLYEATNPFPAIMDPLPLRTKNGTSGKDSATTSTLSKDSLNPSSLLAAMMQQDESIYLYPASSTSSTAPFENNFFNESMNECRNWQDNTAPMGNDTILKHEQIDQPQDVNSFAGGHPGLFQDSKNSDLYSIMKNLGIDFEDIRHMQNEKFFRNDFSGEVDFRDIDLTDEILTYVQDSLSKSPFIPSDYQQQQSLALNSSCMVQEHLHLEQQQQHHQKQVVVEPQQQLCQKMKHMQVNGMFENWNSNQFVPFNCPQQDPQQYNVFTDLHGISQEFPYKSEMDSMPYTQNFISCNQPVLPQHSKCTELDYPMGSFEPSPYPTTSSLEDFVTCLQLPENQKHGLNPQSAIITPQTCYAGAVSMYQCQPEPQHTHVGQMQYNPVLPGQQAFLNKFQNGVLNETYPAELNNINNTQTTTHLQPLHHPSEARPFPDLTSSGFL
Sequence of Estrogen receptor (Homo sapiens) (P03372 whole entry, looked up): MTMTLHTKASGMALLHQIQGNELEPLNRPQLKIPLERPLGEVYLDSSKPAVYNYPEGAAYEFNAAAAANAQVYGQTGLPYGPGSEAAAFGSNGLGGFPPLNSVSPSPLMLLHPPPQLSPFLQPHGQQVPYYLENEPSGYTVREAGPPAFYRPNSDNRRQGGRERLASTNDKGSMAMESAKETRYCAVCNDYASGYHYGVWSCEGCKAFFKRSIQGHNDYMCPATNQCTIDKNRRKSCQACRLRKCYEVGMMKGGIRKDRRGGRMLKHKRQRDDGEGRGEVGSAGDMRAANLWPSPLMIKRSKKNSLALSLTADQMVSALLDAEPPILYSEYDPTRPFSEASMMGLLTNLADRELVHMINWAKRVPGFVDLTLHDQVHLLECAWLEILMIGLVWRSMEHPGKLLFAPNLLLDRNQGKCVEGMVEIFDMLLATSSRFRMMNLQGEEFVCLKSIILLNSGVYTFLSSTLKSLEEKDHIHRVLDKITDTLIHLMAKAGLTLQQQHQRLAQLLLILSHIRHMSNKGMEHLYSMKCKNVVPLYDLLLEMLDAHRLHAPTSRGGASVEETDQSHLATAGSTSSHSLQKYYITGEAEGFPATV
Sequence of Glucocorticoid receptor (Homo sapiens) (P04150 whole entry, looked up): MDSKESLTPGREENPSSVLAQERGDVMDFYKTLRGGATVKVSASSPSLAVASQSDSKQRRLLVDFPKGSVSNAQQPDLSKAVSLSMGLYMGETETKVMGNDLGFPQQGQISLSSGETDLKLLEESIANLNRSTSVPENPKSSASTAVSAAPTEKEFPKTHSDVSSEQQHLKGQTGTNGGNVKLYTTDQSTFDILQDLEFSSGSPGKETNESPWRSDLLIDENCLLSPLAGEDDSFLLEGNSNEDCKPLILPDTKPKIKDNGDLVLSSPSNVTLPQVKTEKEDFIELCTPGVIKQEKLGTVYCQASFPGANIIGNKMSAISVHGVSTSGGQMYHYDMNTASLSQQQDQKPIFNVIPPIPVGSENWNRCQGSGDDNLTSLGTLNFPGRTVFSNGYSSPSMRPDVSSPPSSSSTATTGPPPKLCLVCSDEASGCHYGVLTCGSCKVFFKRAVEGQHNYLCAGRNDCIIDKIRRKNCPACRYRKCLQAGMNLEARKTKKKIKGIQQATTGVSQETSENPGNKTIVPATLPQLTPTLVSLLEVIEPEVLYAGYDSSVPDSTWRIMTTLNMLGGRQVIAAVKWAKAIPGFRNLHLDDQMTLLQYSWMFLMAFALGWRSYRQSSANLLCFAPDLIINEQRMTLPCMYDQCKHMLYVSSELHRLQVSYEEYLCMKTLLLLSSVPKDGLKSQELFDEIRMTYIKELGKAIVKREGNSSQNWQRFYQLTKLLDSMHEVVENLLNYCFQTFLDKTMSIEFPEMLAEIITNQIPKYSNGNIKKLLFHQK
Sequence of Aromatase (Homo sapiens) (P11511 whole entry, looked up): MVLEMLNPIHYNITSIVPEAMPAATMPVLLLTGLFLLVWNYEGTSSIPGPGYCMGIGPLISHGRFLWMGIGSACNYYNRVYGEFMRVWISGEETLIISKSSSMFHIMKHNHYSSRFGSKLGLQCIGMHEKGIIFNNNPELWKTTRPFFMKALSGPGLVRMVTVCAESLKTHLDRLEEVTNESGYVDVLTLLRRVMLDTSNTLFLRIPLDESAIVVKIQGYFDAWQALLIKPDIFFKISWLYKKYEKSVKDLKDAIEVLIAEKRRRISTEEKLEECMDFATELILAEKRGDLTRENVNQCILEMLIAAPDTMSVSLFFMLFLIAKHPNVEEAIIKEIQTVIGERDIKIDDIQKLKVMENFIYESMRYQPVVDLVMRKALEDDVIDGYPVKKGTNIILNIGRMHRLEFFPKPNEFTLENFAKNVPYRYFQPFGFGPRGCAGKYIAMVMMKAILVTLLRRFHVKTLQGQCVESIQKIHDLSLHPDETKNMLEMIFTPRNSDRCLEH
Sequence of Peroxisome proliferator-activated receptor gamma (Homo sapiens) (P37231 whole entry, looked up): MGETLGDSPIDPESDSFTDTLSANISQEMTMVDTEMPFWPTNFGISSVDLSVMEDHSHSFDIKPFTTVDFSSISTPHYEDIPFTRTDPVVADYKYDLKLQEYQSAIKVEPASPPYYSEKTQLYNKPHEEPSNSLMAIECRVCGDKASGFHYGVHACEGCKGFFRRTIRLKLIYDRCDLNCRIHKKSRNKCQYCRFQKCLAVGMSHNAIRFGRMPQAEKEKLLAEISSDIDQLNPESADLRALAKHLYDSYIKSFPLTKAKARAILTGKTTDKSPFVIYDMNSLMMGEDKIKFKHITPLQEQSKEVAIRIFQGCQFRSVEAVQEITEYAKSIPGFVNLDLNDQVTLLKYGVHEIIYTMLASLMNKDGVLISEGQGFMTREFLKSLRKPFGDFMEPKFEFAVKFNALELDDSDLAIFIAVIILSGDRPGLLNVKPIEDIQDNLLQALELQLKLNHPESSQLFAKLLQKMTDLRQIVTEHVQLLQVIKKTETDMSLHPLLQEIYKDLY

Regarding `CCOc1ccc(Cc2nccc3cc(OCC)c(OCC)cc23)cc1OCC`, in experiment [1], the Potency is 15.5 µM (active). The Potency entry in [2] is “inactive”.

Turning to `C=CCOC(=O)COCCC(C)C`, the Potency result in [1] and in experiment [2] was “inactive” each time.

Regarding `CCCC(=O)OC[C@@H](OC(=O)CCC)[C@@H](OC(=O)CCC)[C@H](Cn1c2nc(=O)[nH]c(=O)c-2nc2cc(C)c(C)cc21)OC(=O)CCC`, the Potency entry in experiment [2] is “inactive”.

On to `Cc1ccc(CCn2c3c(c4cc(Cl)ccc42)CN(C)CC3)cn1`, for which, in experiment [1], the Potency was 19.5 µM (active). In addition, the Potency result in experiment [2] was “inactive”.

`CC[C@@]1([C@@H]2O[C@@H]([C@H]3O[C@@](O)(CO)[C@H](C)C[C@@H]3C)C[C@@H]2C)CC[C@H]([C@]2(C)CC[C@]3(C[C@H](O)[C@@H](C)[C@@H]([C@@H](C)[C@@H](OC)[C@H](C)C(=O)O)O3)O2)O1` (stereo in doubt): the Potency result with Aromatase (Homo sapiens) was “inactive”. For the same molecule, the molecule was called inactive in [3].

On to `CN1C2CCC1CC(OC(c1ccccc1)c1ccc(Cl)cc1)C2` (stereo not given), for which the result in experiment [4], in experiment [7], in [8], in experiment [9], in [10] and in experiment [11] was inactive. The molecule was called inactive in [12], in [13], in [14], in experiment [15], in experiment [16] and in experiment [17]. Moreover, the call in experiment [25], in experiment [26], in experiment [3] and in experiment [33] was inactive. In addition, the Potency in experiment [5] is 29.8 µM (active); in experiment [6], 26.6 µM (active); in [18] it was 21.3 µM (active); in [19] it was 23.9 µM (active); in experiment [20], 2.11 µM (active); in [21] it was 2.98 µM (active). The Potency was 4.22 µM (active) in [22]; 15.1 µM (active) in [23]; 21.3 µM (active) in [24]; 4.73 µM (active) in experiment [27]; 5.96 µM (active) in experiment [28]; 23.9 µM (active) in [29]. Also, in [32], the Potency was 23.7 µM (active). The Potency entry in experiment [30] and in experiment [31] was “inactive” throughout.

The values are drawn from PubChem BioAssay (Tox21).
